Screening results (PubChem BioAssay)
PKA-R1A activ – activates the PKA-R1A holoenzyme complex; P00514+P68181; PKA-R1A dissociation, Cy5-IP20 fluorescence polarization; scaled: DMSO 0%, 113 µM cGMP 100%; activation, % at 11.4 µM; 340,000 tested, 0.083% active; AID 504707;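 active = percent activation above the mean of all tested compounds plus 3 SD, cut at about 19% in these data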;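 also: higher means more PKAc released from R1A so a rise in polarization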
PKA-R2B activ – PKA-R2B complex activation; P22694+P31323; PKA-R2B holoenzyme dissociation, Cy5-IP20 fluorescence polarization; R2B truncated from residue 108, S112A mutant; 0% DMSO only, 100% 113 µM cGMP; activation, % at 11.4 µM; 340,000 tested, 0.079% active;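 active = activation above a cutoff set at the mean over all compounds plus 3 SD, cut at about 18% in these data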;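 also: higher means more holoenzyme dissociation and a rise in polarization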
PAFAH1B3 inh – blocks human PAF acetylhydrolase 1B catalytic subunit 3. recombinant PAFAH1B3, FP-rhodamine probe, fluorescence polarization. inhibition, % at 3.39 µM. 340,000 tested, 0.28% active;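 active = inhibition above the screen-wide average of all tested compounds plus 3 SD, cut at about 25% in these data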;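 also: 0% = enzyme with DMSO only and 100% = wells lacking PAFAH1B3 protein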
Target sequence (Q15102 whole entry, looked up): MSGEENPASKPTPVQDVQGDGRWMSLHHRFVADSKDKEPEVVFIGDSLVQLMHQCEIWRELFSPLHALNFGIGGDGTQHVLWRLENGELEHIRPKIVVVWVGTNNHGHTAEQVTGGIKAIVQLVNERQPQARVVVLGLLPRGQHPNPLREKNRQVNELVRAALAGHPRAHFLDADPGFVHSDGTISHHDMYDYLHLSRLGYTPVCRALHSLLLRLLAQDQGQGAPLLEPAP
pPAFAH FP inh – inhibitors of human plasma PAF acetylhydrolase (pPAFAH). recombinant pPAFAH, FP-rhodamine probe fluorescence polarization. inhibition, % at 3.39 µM. 330,000 tested, 1.5% active;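 active = inhibition above the mean inhibition across the screen plus 3 SD, cut at about 25% in these data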;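 also: inhibitors block binding of the rhodamine activity-based probe so polarization drops; 0% = enzyme with DMSO and 100% = wells lacking pPAFAH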
PAFAH2 inh – PAFAH2 (human) inhibition | Q99487 | recombinant PAFAH2, FP-rhodamine activity probe, fluorescence polarization | inhibition, % at 3.39 µM | 340,000 tested, 0.99% active | AID 492956;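 active = inhibition above the mean over all tested compounds plus 3 SD, cut at about 30% in these data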;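 also: inhibitors block probe labeling of enzyme so polarization drops; 0% = enzyme with DMSO and 100% = wells lacking PAFAH2 protein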
PAFAH1B2 inh – inhibitors of human PAFAH1B2. recombinant PAFAH1B2, FP-rhodamine activity probe, fluorescence polarization. 340,000 tested, 1.2% active. P68402. inhibition, % at 3.39 µM;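 active = inhibition above the mean of all tested compounds plus 3 SD, cut at about 24% in these data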;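 also: 0% = enzyme with DMSO and 100% = wells lacking PAFAH1B2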
Target sequence (P68402 whole entry, looked up): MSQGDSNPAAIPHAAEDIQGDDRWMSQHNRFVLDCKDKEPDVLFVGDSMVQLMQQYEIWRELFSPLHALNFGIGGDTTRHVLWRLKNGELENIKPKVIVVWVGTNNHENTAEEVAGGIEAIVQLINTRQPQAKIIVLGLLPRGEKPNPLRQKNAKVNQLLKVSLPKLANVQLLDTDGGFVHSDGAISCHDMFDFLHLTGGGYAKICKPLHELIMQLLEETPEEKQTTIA
pPAFAH FP conf – confirmation of human plasma PAF acetylhydrolase (pPAFAH) inhibitors. shares compounds with pPAFAH FP inh. AID 463230. 2,300 tested, 72% active. inhibition, % at 3.39 µM. recombinant pPAFAH, FP-Rh probe fluorescence polarization;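 active = mean inhibition of the triplicate above the hit cutoff set for the earlier primary screen, cut at about 25% in these data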;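 also: 0% = enzyme with DMSO and 100% = wells lacking pPAFAH enzyme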
An asterisk follows results filed as active; nt = no result shown. Hits are enriched below; roughly 2.6% of the tested compounds scored in any of these assays.

SMILES	PKA-R1A activ	PKA-R2B activ	PAFAH1B3 inh	pPAFAH FP inh	PAFAH2 inh	PAFAH1B2 inh	pPAFAH FP conf
CCC(=O)OC1(C)C(=O)C=C2C=C(c3ccsc3)OC=C2C1=O (configuration not stated)	-3	-11	6	48*	16	-5	34*
COc1ccc(C(=O)NC2CCCc3ccccc32)cc1[N+](=O)[O-] (configuration not stated)	-5	-1	3	5	6	-5	nt
CCc1c(C)sc(NC(=O)CC#N)c1C#N	-4	-10	8	35*	20	9	15
CC1OC(Nc2ccc(N=Nc3ccccc3)cc2)C(O)C(O)C1O (configuration not stated)	-11	-5	5	2	2	1	nt
CC(C)NS(=O)(=O)c1ccc(OCC(=O)N2CCN(c3ccccc3)CC2)cc1	2	0	-8	9	6	-4	nt
CC(OC(=O)c1ccccc1Nc1ccc(SC(F)F)cc1)C(N)=O (configuration not stated)	-17	-9	4	35*	-2	4	24
Cc1cc(C)cc(NC(=O)Nc2ccc3c(c2)N(C)C(=O)CS3)c1	-1	2	7	13	-10	-4	nt
COc1ccc(N2CCN(C(=O)COC(=O)c3cccc(S(=O)(=O)Nc4cccc(C)c4)c3)CC2)cc1	-8	-8	2	40*	3	-4	44*
C[C@@H]1Cc2c(O)c(O)cc(O)c2C(=O)O1	1	6	14	9	9	1	nt
COc1ccc(CNC(=O)C2(CC3CC(c4ccccc4)=NO3)CCN(C(=O)Cc3ccc(F)cc3)CC2)cc1 (configuration not stated)	-2	-6	-12	-3	4	6	nt
C[C@H](CO)N1C[C@H](C)[C@@H](CN(C)S(C)(=O)=O)Oc2ccc(NC(=O)Nc3ccc(C(F)(F)F)cc3)cc2C1=O	3	-16	1	44*	-14	1	45*
O=C(O)c1ccccc1N/N=C/c1cc(Br)cc(Br)c1O	2	0	10	41*	35*	12	62*
CC(C)C(=O)NC(c1cccs1)c1cc([N+](=O)[O-])c2cccnc2c1O (configuration not stated)	8	10	6	84*	-4	-5	79*
C[C@H](CO)N1C[C@H](C)[C@@H](CN(C)C(=O)Nc2cccc(F)c2)Oc2ncc(Br)cc2C1=O	5	0	nt	nt	nt	nt	nt
Cc1cc(C)cc(OCC(=O)Nc2ccc(N3CCCC3)cc2)c1	-6	-3	3	36*	8	-2	30*
CC(Cc1ccc(O)c(O)c1)C(C)Cc1ccc(O)c(O)c1 (configuration not stated)	nt	nt	nt	70*	nt	nt	79*
CNc1ccc(/C=C(\CCC(=O)O)c2nc3ccccc3s2)cc1[N+](=O)[O-]	-4	-12	-2	49*	15	96*	38*
CCN=c1scc(C)n1/N=C/c1cc(Br)c(O)c(Br)c1	5	1	20	41*	19	14	25*
O=C(N/N=C/c1ccc(-c2ccccc2Cl)o1)c1ccccc1	-8	-1	1	5	1	1	nt
COc1ccccc1NS(=O)(=O)c1cc(-c2cc(C)no2)ccc1OC	-19	-8	15	1	7	4	nt
COc1cccc2c1C(=O)c1c(O)c3c(c(O)c1C2=O)C[C@@](O)(C(=O)CO)C[C@@H]3O[C@H]1C[C@H](N)[C@@H](O)[C@H](C)O1	-29	-13	43*	60*	55*	51*	45*
Cc1ccc(S(=O)(=O)Oc2cccc(/C=N/n3cnnc3)c2)cc1	2	2	11	4	-9	24*	nt
O=C(NN1C(=O)/C(=C/C=C/c2ccco2)SC1=S)c1ccccc1O	-7	-1	26*	78*	59*	19	67*
Cc1cc(CSc2nc(C)cc(=O)[nH]2)c2ncccc2c1	7	-6	12	5	0	8	nt
O=C(O/N=C(\c1ccccc1)c1ccncc1)c1ccccc1Cl	5	-7	9	45*	25	88*	23
SMILES	PKA-R1A activ	PKA-R2B activ	PAFAH1B3 inh	pPAFAH FP inh	PAFAH2 inh	PAFAH1B2 inh	pPAFAH FP conf
O=C(CSc1cccc2cccnc12)N/N=C/c1cccc(O)c1	-10	-1	8	5	1	1	nt
CCN=c1scc(C)n1/N=C/c1ccc(O)c(O)c1O	-8	2	9	46*	13	0	11
CCN(CC(=O)Nc1ccccc1C(F)(F)F)C(=O)c1ccc2c(c1)NC(=O)C(C)S2 (configuration not stated)	7	-11	nt	nt	nt	nt	nt
CC(=O)Nc1ccc(S(=O)(=O)c2cc(O)ccc2O)cc1	-5	-4	4	nt	-2	4	nt
COc1cccc(OCC(O)CN2CCN(C)CC2)c1 (configuration not stated)	-15	-5	5	-4	-5	0	nt
O=C(COC(=O)C1CC1)Nc1ncc(C(F)(F)F)cc1Cl	-2	1	0	15	13	3	nt
Nc1cccc(N=[N+]([O-])c2cccc(N)c2)c1	0	-7	8	nt	1	6	nt
Cc1ccc(-c2[nH]c3cc(C(=O)NCCCn4ccnc4)ccc3c(=O)c2O)cc1	-1	-3	15	15	20	14	nt
O=C(CCNC(=O)c1ccccc1Cl)Nc1ccc2c(c1)OCCO2	1	2	nt	nt	nt	nt	nt
COc1ccc(C(NC(=O)CN2CCCCCC2)c2ccc(OC)cc2)cc1	-9	8	4	12	-6	3	nt
O=C(COc1cccc(C(F)(F)F)c1)Nc1ccccc1N1CCCCC1	3	4	8	4	-5	2	nt
Cc1ccccc1C(=O)Nc1cccc(C(=O)N/N=C/c2cc(Cl)cc([N+](=O)[O-])c2O)c1	10	3	-9	38*	6	3	42*
CCCc1ccc2oc(C(=O)N3CCC(O)CC3)c(C)c2c1	-11	-5	3	39*	-3	-2	23
Cc1cc(C(=O)CSc2nc(N)cc(=O)[nH]2)c(C)n1-c1ccc(OC(F)F)cc1	7	-7	-1	60*	0	0	71*
CC(C)=CCC/C(C)=C/CNC(=O)C[C@H]1C[C@H](C(=O)N2CCCCC2)[C@@]2(C)c3[nH]c4cc(CCC(=O)N(C)C)ccc4c3CCN2C1=O	-7	4	7	55*	10	5	42*
C=CCN=C(NC#N)SCC(=O)c1cccc(OC)c1	-2	-1	16	61*	0	4	10
CCC1CCC2(CC1)SCC(=O)N2c1ccccc1 (configuration not stated)	nt	nt	nt	4	nt	nt	nt
O=C(OCC(=O)N1CCCCC1)c1cc2ccccc2cc1O	0	-2	7	-3	3	1	nt
